From PubChem BioAssay (NCATS) come the findings set out here.

Records with an inconclusive call do not appear. Active and inactive are the calls of the source. The call rests on the fitted dose curve; in most records, active means well fitted curve in the direction sought with a large enough effect; inconclusive means small, poorly fitted or top-dose-only effect, or another doubt; inactive means no such curve, though single readings can be large; an effect the other way counts as inactive or inconclusive.

Test [1] concerns the target Luciferin 4-monooxygenase (Photinus pyralis) (UniProt P08659). Briefly: Biochemical firefly luciferase enzyme assay for NPC (AID 624030).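 Further: purified P. pyralis luciferase at 10 nM with luciferin and ATP substrate; nearly all actives have a fitted effect of over 70% in size.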 The note with it: purified P. pyralis luciferase, luminescence, 5 min; series mostly up to 58.6 µM. The procedure, abridged: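 Direct inhibition of firefly luciferase enzyme (10 nM final, 50 mM Tris Acetate) assessed by luminescence within 5 minutes. Percent activity scaled between DMSO and PTC124 positive control, with concentration-effect curves classified by fit quality and response.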

Test [2] is described as follows: S16 Schwann cell viability assay (CellTiter-Glo assay) (AID 624031).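 Further: cellular ATP luminescence as a viability measure; nearly all actives have a fitted effect of over 70% in size.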 The following applies: S16 rat Schwann cells viability, 24 h; series mostly up to 57.5 µM. The procedure, abridged:
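CellTiter-Glo ATP luminescence counter-screen in untransfected S16 rat Schwann cells, 24h compound exposure at 37 degree Celsius after overnight seeding (500-750 cells/well); response scaled between cell-free wells and DMSO (0% activity), curves classed by r2 and magnitude.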
On the technique in general: Cellular ATP, detected with luciferase, serves as a proxy for viable cell number.

A short description of test [3]: S16 Schwann cell PMP22 intronic element firefly luciferase assay (AID 624032). Further: nearly all actives have a fitted effect of over 30% in size. Further: potency means the concentration at half of the fitted maximal effect. The following applies: S16 rat Schwann cells, PMP22 element FLuc, 24 h; series mostly up to 57.5 µM. The procedure, abridged:
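Luciferase reporter of PMP22 intronic-element expression in stably transfected S16 rat Schwann cells, read by ONE-Glo luminescence after 24 h compound exposure at 37 C. Activity scaled between DMSO (0%) and positive-control PTC124; concentration-effect curves quality-classified.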

Sequence of Luciferin 4-monooxygenase (Photinus pyralis) (P08659 whole entry, looked up): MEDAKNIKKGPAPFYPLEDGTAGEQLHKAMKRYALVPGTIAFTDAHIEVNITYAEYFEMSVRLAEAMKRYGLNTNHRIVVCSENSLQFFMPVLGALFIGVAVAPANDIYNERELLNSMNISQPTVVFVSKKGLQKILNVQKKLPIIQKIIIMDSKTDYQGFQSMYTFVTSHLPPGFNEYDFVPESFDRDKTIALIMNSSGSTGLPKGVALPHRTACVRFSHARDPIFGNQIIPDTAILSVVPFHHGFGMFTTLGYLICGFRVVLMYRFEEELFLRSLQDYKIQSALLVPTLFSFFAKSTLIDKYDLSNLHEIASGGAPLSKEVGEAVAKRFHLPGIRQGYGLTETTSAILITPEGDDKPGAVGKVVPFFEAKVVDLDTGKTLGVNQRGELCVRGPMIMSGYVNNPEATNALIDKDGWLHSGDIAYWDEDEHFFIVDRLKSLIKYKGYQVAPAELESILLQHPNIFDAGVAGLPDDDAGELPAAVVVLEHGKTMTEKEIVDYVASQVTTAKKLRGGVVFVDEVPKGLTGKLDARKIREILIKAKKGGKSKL

For `COc1ccc(C2(C#N)CCC(C(=O)O)CC2)cc1OC1CCCC1` (stereo not given), the Potency result in test [1], in test [2] and in test [3] was “inactive” each time.

As for `CCOc1cc(CC(=O)N[C@@H](CC(C)C)c2ccccc2N2CCCCC2)ccc1C(=O)O`, the Potency result in test [1], in test [2] and in test [3] was “inactive” throughout.

Take `CC[C@]1(O)C[C@H]2CN(CCc3c([nH]c4ccccc34)[C@@](C(=O)OC)(c3cc4c(cc3OC)N(C=O)[C@H]3[C@@](O)(C(=O)OC)[C@H](OC(C)=O)[C@]5(CC)C=CCN6CC[C@]43[C@@H]65)C2)C1`: the Potency result in test [1] and in test [2] was “inactive” each time. In test [3], the Potency is 0.0907 µM (active).

On to `Cn1c(NCCN(CCO)CCCc2ccc([N+](=O)[O-])cc2)cc(=O)n(C)c1=O`, for which the Potency result in test [1], in test [2] and in test [3] was “inactive” throughout.

With `C[C@]12CCC(=O)C=C1CC[C@@H]1[C@H]2[C@@H](O)C[C@@]2(C)[C@H]1CC[C@]2(O)C(=O)CO`, the Potency result in test [1], in test [2] and in test [3] was “inactive” throughout.
